Screening data: PubChem BioAssay, National Center for Advancing Translational Sciences (NCATS)
TRPML1 inh = inhibitors of human TRPML1 channel; AID 624415; activity change, negative = inhibition, % (no concentration beside the values); TRPML1-inducible cells, Ca2+ dye fluorescence, FDSS; hits give low values; inhibition of EC80 agonist-evoked calcium signal; actives 0.02% (n = 390,000); in the data active = activity change below about -50%; inconclusive = between about -30% and that limit;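 also: stimulus is agonist 54-4 at its EC80 concentration; % is scaled to controls: 0 for no effect and ±100 for the full control effect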
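TRPML1-DL cells, Tet-induced overnight (~16 h, 37 °C) at 1,500 cells/well, were loaded with Ca8 no-wash dye plus quencher for 45-90 min at room temperature. Compounds were pinned during FDSS kinetic reading; agonist 54-4 at EC80 (4 uM final) then added.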
TRPV1 ag = activates the human vanilloid receptor TRPV1 | TRPV1-expressing cells, Fluo-8 calcium influx, agonist mode | actives 0.19% (n = 320,000) | Q8NER1 | activation, % at 8.33 µM | AID 540275; in the data active = activation above about 80%; inconclusive = between about 30% and that limit; also: 0% is about no effect
Target sequence (Q8NER1 whole entry, looked up): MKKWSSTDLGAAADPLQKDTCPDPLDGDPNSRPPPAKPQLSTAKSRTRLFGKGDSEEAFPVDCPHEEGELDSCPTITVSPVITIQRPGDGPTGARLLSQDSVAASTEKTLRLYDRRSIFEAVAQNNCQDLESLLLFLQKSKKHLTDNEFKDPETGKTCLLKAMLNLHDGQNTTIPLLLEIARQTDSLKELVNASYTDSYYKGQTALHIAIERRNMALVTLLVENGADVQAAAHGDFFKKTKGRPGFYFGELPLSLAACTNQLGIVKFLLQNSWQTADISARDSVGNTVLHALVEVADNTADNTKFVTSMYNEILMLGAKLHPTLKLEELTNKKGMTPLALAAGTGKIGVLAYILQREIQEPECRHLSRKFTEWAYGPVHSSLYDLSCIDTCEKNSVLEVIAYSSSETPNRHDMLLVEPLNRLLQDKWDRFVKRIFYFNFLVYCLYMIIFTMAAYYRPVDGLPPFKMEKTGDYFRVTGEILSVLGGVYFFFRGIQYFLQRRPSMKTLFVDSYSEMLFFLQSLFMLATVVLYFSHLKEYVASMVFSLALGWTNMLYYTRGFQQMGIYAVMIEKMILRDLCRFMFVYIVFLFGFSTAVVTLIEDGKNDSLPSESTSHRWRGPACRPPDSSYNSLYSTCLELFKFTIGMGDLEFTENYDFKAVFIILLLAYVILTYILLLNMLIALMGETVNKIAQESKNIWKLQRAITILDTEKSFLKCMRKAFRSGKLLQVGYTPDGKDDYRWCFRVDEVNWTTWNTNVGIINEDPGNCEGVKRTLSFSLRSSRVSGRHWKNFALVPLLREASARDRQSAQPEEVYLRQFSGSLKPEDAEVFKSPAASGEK
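TRPV1-expressing cells were cultured overnight at 35.5C and loaded with Fluo-8 calcium dye for 40 to 90 min at room temperature. After a 10 s baseline, compound was added and calcium influx was read kinetically for 3 min (ex 480/em 520 nm).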
TRPML1 agonist = human mucolipin-1 channel agonism | activation, % (concentration not given with the values) | Q9GZU1 | AID 624414 | actives 0.12% (n = 410,000) | TRPML1-expressing cells, Ca2+ dye fluorescence, FDSS; in the data active = activation above about 50%; inconclusive = mostly about 30% to 49%; also: 0% is about no effect
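In this qHTS format, compounds were pin-transferred onto Ca8-dye-loaded TRPML1-DL cells induced with Tet overnight, and intracellular Ca2+ fluorescence was recorded kinetically for 110 s after a 10 s baseline. A subsequent 4uM final 54-4 (EC80) addition followed by a second 110 s read served as the antagonist phase.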
TRPV1 PAM = human TRPV1 potentiation; Q8NER1; TRPV1-expressing cells, Fluo-8 calcium influx, capsaicin EC20 potentiation; potentiation, % at 8.33 µM; actives 0.02% (n = 320,000); AID 540277; in the data active = potentiation above about 80%; inconclusive = between about 30% and that limit; also: 0% is about no effect
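TRPV1-expressing cells were cultured overnight at 35.5C and loaded with Fluo-8 calcium dye for 40 to 90 min at room temperature. After a 10 s baseline, compound was added and calcium influx was read kinetically for 3 min (ex 480/em 520 nm).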
An asterisk follows results filed as active; ? = inconclusive; · = no result shown. Shown are actives, neighbours in structure and some others; about 0.31% of the full set was active somewhere.

SMILES	TRPML1 inh	TRPV1 ag	TRPML1 agonist	TRPV1 PAM
NC(=O)C1CCN(C(=O)c2ccc3nc(-c4ccccc4)c(-c4ccccc4)nc3c2)CC1	31	81*	2	-2
CCOC(=O)[C@H]1[C@H]2COc3ccc(Cl)cc3[C@@H]2N2C(=O)c3cc(Br)ccc3NC(=O)[C@@]12C	-23	?	0	?
O=C(O)c1ccc(CSc2nc3ccccc3c(=O)n2-c2ccccc2)cc1	·	0	·	-3
CCN(CC)S(=O)(=O)c1ccc(/C=C/C(=O)Nc2ccc(N3CCOCC3)cc2)cc1	-9	90*	-1	-18
Cc1ccc2c(C)c(C(=O)NCC3CCOCC3)oc2c1C	11	·	-1	·
Cc1ccc(S(=O)(=O)Nc2cc(C(F)(F)F)ccc2N2CCOCC2)cc1C	-11	28	85*	-16
COc1ccc(NC(=O)C2(c3ccc(NC(=O)c4ccc(C)cc4)cc3)CCCC2)cc1	0	1	3	-6
CCOc1ccc(CCNC(=O)c2[nH]c3cc(OC)ccc3c2Sc2ccccc2)cc1OCC	29	·	0	·
COc1ccc(C(=O)Nc2ccc(C3(C#N)CCCC3)cc2)cc1	-2	89*	0	-29
CC(C)(C)S(=O)(=O)c1cnc(N2CCCCC2)nc1N	-1	1	0	-22
CCOC(=O)[C@H]1[C@H]2COc3ccc(Cl)cc3[C@@H]2N2C(=O)c3ccc(F)cc3NC(=O)[C@@]12C	-9	83*	3	30
CC(C)CN(CC(C)C)S(=O)(=O)N1CCC(C(=O)NC2CCCCCCC2)CC1	-11	84*	5	5
CCC(Cn1nnc2ccccc2c1=O)NC(=O)Nc1ccc(C)c(C)c1 (centres undefined)	-69*	·	0	·
NS(=O)(=O)c1ccc(NC(=O)c2ccc(-c3ccccc3)cc2)cc1	0	-2	1	12
Cc1ccc2c(=O)cc(C(=O)Nc3ccc(S(=O)(=O)N4CCCCC4C)cc3)oc2c1C (centres undefined)	6	·	1	·
CCCCC1=CC2=CC(=O)C(C)(OC(=O)CC)C(=O)C2=CN1CCc1ccccn1 (centres undefined)	-54*	0	0	-6
N#CC(C#N)=C1C=C2C=C(N3CCCCC3)CCC2CC1 (centres undefined)	-26	102*	109*	0
CCOC(=O)c1cc(-c2cccs2)nc2c1c(C)nn2-c1ccccn1	12	?	1	-4
Cc1cc(C)nc(/N=C(\N)Nc2ccc(F)c([N+](=O)[O-])c2)n1	-13	·	75*	·
Cc1ccc(S(=O)(=O)/N=C2/NC(=O)/C(=C/c3cc([N+](=O)[O-])ccc3O)S2)cc1	1	0	67*	0
COc1ccc(-n2c(C)nc(=O)c(-c3ccccc3)c2C)cc1	8	1	2	11
Cc1cc(C)c(NC(=O)CSc2nc(C)cc(C)c2C#N)c(C)c1	0	·	3	·
C[C@H](CO)N1C[C@H](C)[C@@H](CN(C)S(=O)(=O)c2cccc(F)c2)OCc2cnnn2CCCC1=O	0	·	0	·
CC(C)(C)c1ccc(OCCCC(=O)N2CCOCC2)cc1	7	85*	1	-6
CCc1ccc(OCC(=O)NC(Cc2c[nH]c3ccccc23)C(=O)O)cc1 (centres undefined)	?	·	2	·
SMILES	TRPML1 inh	TRPV1 ag	TRPML1 agonist	TRPV1 PAM
Cc1ccc(C2=NS(=O)(=O)N(C)C(C(=O)NCc3cccs3)=C2)cc1	8	92*	0	7
Cc1c(C(=O)N2CCC(c3nc4ccccc4s3)CC2)oc2cc(Br)ccc12	6	·	0	·
O=C(CCc1ccncc1)N1CCCC(Nc2ccc(F)cc2)C1 (centres undefined)	-9	14	1	-13
CCN(CC)C(=O)Cn1cc(SCC(=O)Nc2ccccc2F)c2ccccc21	-17	·	1	·
Cc1cc2c(cc3c(SCc4ccccc4Cl)nnc(C)n32)o1	9	·	0	·
CCN1C(=O)/C(=C/c2ccc(N3CCCC3)cc2)NC1=S	-16	?	64*	-5
CCCC(c1nnnn1Cc1cccs1)N1CCN(c2nc3ccccc3s2)CC1 (centres undefined)	-18	-2	61*	?
CC(=O)NC(Cc1ccc(O)cc1)C(=O)NCC(N)C(=O)c1ccccc1 (centres undefined)	·	·	0	·
CCN(CC)c1ccc(C=C2C(=O)OC(c3ccccc3)OC2=O)cc1 (centres undefined)	-6	-2	0	3
O=C(NCC1(c2ccccc2)CCCC1)c1ccc(Br)o1	-16	?	70*	-16
COC(=O)C1(CCSC)NC(c2ccc(O)cc2)C2C(=O)N(c3ccc(F)cc3)C(=O)C21 (centres undefined)	-18	4	0	-5
COc1ccc(NC(=O)c2ccc3c(c2)CCN3S(C)(=O)=O)cc1	-12	·	0	·
CC1(c2ccc(OC(F)F)cc2)NC(=O)N(CC(=O)Nc2ccc3[nH]c(=O)[nH]c3c2)C1=O (centres undefined)	13	-7	1	81*
CCOC(=O)[C@H]1[C@H]2COc3ccc(Br)cc3[C@@H]2N2C(=O)c3ccc(F)cc3NC(=O)[C@@]12C	1	?	2	28
C/C(=C\C=C(C#N)C#N)c1cc(C#N)c(N)o1	3	10	54*	2
COC(=O)c1c(NC(=O)c2cc(=O)c3cc(C)cc(C)c3o2)sc2c1CCC2	-7	·	2	·
COC(=O)c1cc(NC(=O)Nc2ccccc2)ccc1Cl	14	83*	1	-21
CCNc1c2c3c(cccc3n(C)c1=O)C(=O)c1ccccc1-2	-29	86*	67*	-9
Cc1ccc(-n2nnnc2-c2cnc(N3CCCC3)nc2C(F)(F)F)cc1	5	0	11	-18
CC(C)Cc1nn2c(=O)cc(COC(=O)c3ccc(NC(=O)CCc4ccccc4)cc3)nc2s1	14	·	0	·
N#CC1(c2ccc(NC(=O)c3ccccc3)cc2)CCCC1	·	?	·	-29
O=C(c1ccc(S(=O)(=O)Nc2ccccc2F)cc1)N1CCCC1	-8	-1	1	-28
COc1cccc(CNC(=O)CCn2ccc3cc(S(=O)(=O)N4CCCC4)ccc32)c1	15	89*	-1	10
CC(=O)c1nccs1	5	1	-1	3
Cc1nn(-c2ccccn2)c2nc(-c3cccs3)cc(C(=O)NCc3ccco3)c12	10	83*	1	-4
SMILES	TRPML1 inh	TRPV1 ag	TRPML1 agonist	TRPV1 PAM
O=C(Nc1ccc(Cl)cc1)c1ccc2ncsc2c1	-2	?	0	-7
Cc1sc2ncnc(OCC(=O)N3CC(=O)Nc4ccccc43)c2c1C	-2	-2	0	96*
Cc1cc(C)c(C(=O)N2CCCC(Nc3ccc(F)cc3)C2)o1 (centres undefined)	10	83*	1	-6
CCCCCCC1CCC(C(=O)N2CCOCC2)CC1 (centres undefined)	-2	89*	1	-17
CCN1CCN(S(=O)(=O)c2ccc(Cl)c(C(=O)Nc3cc(Cl)ccc3N3CCOCC3)c2)CC1	-20	23	74*	-12
O=[N+]([O-])c1ccc2ncnc(Nc3ccc4c(c3)OCCO4)c2c1	44	11	0	-18
